The nature of test [1]: Validation screen for small molecules that induce genotoxicity in human embryonic kidney (HEK293T) cells expressing luciferase-tagged ELG1 (AID 493106). Note: 0% is about no effect. In outline:
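HEK293T cells expressing luciferase-tagged ELG1 were exposed to compound or DMSO vehicle for 16 hr at 37 °C, 5% CO2. Genotoxic stress raises ELG1 levels, so increased luciferase signal after ONE-Glo addition and 30 min at room temperature marks hits.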

A short description of test [2]: qHTS for Inhibitors of Cell Surface uPA Generation: Validation Assay (AID 493164).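 Note: RAW 264.7 macrophage cells exposed to compound for 18 h; 0% is about no effect.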 In outline:
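RAW 264.7, 4000 cells/well, o/n plating; cpd 7-pt 1:5 dilution 2.45 nM–38.3 uM final; 18 h, 37 C/5% CO2; ATP-Lite, 5 s luminescence exposure.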
In general terms: qHTS replaces the single test concentration by a dilution series.

Test [3] deals with Galactokinase (Homo sapiens) (UniProt P51570). The experiment in a line: qHTS Validation Assay for Inhibitors of Human Galactokinase (GALK) (AID 493189). Note: 0% is about no effect. In outline:
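GALK (5 nM) with 35 uM ATP and 100 uM galactose in HEPES pH 8.0 with MgCl2, NaCl, DTT and BSA. Reaction ran 1 h at room temperature. Residual ATP read by Kinase-Glo Plus luminescence.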

Test [4] is described as follows: Validation screen for small molecules that induce DNA re-replication in SW480 colon adenocarcinoma cells (AID 504364). Note: 0% is about no effect. An outline of the steps:
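SW480 cells seeded at 250 per well were exposed to compound or DMSO for 48 hr at 37 C, 5% CO2, then stained with Hoechst for 40 min. DNA content per nucleus was imaged (405 nm ex, 500-530 nm em).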

Test [5] addresses Peptidyl-prolyl cis-trans isomerase NIMA-interacting 1 (Homo sapiens) (UniProt Q13526). In words: qHTS Validation Assay to Find Inhibitors of Pin1 (AID 504536; active = well fitted inhibition curve with a large enough effect in the polarisation, with a control signal flat, not every such curve was filed as active; the % refers to the polarisation;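 note: 0% = full Pin1 enzyme wells and -100% = no-enzyme wells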). In outline:
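Fluorescence polarization competition: compounds (titration) displace HiFluor-488-labeled Pin1-1b peptide from Pin1 (0.3 uM final) in pH 7.5 HEPES buffer with DTT, 10 min at room temperature; %Activity normalized to no-enzyme wells, curves fitted.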

For test [6], the target named is Phosphoglycerate kinase, glycosomal (Trypanosoma brucei brucei) (UniProt P07378). The experiment in a line: qHTS Validation Assay to Find Inhibitors of Phosphoglycerate Kinase (AID 504547).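 Note: control wells lack PGK and mark full inhibition.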 In outline:
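Substrate/PGK mix plus compound; reaction started with GAPDH (100nM final) to form 1,3-BPG; 60 min RT; Kinase-Glo Plus 10 min; luminescence. TEA 100mM pH 7.6, MgCl2 5mM, Tween-20 0.01%.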

In test [7] the target is phosphoglycerate mutase (Leishmania major) (UniProt Q4Q090). The experiment in a line: qHTS Validation Assay to Find Inhibitors of Phosphoglycerate Mutase (AID 504548).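 Note: end-point luminescence from Kinase-GloPlus after the PGAM reaction; series mostly up to about 58 µM; % is set by controls: 0 for no effect and ±100 for the full control effect.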 In outline: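 L. major PGAM (1.25nM final) was added to substrate buffer and pinned compound, incubated 45 minutes at room temperature, then Kinase-GloPlus added; luminescence read after 10 minutes. Buffer: 100 mM TEA pH 7.6, 5 mM MgCl2, 0.01% Tween-20.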

Test [8] can be described thus: qHTS for Inhibitors of ATXN expression: Validation of Cytotoxic Assay (AID 588349). Note: % is set by controls: 0 for no effect and ±100 for the full control effect. An outline of the steps: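 HEK293 cells were dosed with titrated compounds for 72 hr at 37 degrees C. Viability was read by CellTiter Glo luminescence, with intracellular ATP as the marker of cell survival.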
Test [9] has as its target Ubiquitin carboxyl-terminal hydrolase 1 (Homo sapiens) (UniProt O94782). The experiment in a line: Inhibitors of USP1/UAF1: Pilot qHTS (AID 504865). Note: nearly all actives have a fitted effect of over 35% in size. Note: potency is the fitted concentration of half-maximal effect. An outline of the steps: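 USP1/UAF1 complex at 1 nM preincubated 15 min at room temperature with compound, then Ub-Rho substrate added at 150 nM final. Fluorescence (480/540 nm) read kinetically in 50 mM HEPES pH 7.8, 0.5 mM EDTA, 1 mM TCEP, 0.1 mg/ml BSA, 0.01% Tween-20.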

A short description of test [10]: Nrf2 qHTS screen for inhibitors: Validation (AID 493153; active = well fitted inhibition curve with a large enough effect in the main read-out, with a control signal flat, not every such curve was filed as active). The conditions noted are these: viability change: measured here: cytotoxicity max response. In outline: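 A549 cells carrying an ARE-driven firefly luciferase reporter, in 5% FBS OPTI-MEM, were treated with compounds in concentration-response for 18-24 h at 37°C. Viability was read by CellTiter-Fluor fluorescence, then Nrf2 activity by luciferase luminescence.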

Structures are written as SMILES. Records with an inconclusive call do not appear. Active and inactive are the calls of the source. Unless noted, calls come from the whole dose curve; as a rule, active = well fitted curve in the direction sought with a large enough effect; inconclusive = small, poorly fitted or top-dose-only effect, or another doubt; inactive = no such curve, though single readings can be large; an effect the other way counts as inactive or inconclusive.

phosphoglycerate mutase (Leishmania major), sequence (Q4Q090 1-553): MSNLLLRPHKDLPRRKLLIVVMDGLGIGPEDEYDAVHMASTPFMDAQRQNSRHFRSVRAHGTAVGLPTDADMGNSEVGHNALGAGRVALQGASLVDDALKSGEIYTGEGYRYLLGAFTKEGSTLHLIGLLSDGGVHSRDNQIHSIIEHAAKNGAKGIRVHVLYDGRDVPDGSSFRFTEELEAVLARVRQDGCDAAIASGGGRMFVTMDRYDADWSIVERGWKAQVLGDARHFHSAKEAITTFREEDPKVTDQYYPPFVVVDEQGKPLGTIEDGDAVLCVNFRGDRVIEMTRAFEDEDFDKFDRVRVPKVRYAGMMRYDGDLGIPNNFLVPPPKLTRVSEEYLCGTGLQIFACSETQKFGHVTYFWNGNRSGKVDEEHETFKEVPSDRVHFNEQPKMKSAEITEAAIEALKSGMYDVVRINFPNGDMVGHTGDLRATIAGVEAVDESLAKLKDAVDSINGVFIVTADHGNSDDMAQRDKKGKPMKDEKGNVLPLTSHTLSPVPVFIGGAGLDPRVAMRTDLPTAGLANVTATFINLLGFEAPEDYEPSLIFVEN
Galactokinase (Homo sapiens), sequence (P51570 whole entry, looked up): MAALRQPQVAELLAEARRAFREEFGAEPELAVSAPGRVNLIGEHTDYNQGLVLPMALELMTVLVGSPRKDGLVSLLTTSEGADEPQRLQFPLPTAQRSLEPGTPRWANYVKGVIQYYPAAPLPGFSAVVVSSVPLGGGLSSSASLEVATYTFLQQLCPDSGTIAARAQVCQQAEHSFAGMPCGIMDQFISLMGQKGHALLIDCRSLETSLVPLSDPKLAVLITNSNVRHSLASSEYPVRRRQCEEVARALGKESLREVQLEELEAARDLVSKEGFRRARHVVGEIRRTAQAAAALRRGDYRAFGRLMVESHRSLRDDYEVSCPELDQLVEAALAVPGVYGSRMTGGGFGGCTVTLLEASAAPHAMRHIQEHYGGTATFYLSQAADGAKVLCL
Phosphoglycerate kinase, glycosomal (Trypanosoma brucei brucei), sequence (P07378 whole entry, looked up): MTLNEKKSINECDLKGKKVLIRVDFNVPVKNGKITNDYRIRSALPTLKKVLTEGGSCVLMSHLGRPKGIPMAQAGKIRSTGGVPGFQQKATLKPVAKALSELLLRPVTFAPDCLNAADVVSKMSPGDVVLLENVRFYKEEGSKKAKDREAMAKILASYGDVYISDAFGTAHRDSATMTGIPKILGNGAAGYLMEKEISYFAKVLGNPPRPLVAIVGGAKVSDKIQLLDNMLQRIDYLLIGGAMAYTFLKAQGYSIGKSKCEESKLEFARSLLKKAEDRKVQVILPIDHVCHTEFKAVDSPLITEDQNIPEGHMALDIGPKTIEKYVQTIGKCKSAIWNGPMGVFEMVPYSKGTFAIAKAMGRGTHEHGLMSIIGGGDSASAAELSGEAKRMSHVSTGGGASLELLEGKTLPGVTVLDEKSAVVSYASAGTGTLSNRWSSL
Peptidyl-prolyl cis-trans isomerase NIMA-interacting 1 (Homo sapiens), sequence (Q13526 whole entry, looked up): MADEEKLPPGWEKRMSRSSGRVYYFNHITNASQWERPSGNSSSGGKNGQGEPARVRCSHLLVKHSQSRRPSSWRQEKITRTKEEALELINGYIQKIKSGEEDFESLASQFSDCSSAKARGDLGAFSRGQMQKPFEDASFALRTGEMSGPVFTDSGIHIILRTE
Ubiquitin carboxyl-terminal hydrolase 1 (Homo sapiens), sequence (O94782 whole entry, looked up): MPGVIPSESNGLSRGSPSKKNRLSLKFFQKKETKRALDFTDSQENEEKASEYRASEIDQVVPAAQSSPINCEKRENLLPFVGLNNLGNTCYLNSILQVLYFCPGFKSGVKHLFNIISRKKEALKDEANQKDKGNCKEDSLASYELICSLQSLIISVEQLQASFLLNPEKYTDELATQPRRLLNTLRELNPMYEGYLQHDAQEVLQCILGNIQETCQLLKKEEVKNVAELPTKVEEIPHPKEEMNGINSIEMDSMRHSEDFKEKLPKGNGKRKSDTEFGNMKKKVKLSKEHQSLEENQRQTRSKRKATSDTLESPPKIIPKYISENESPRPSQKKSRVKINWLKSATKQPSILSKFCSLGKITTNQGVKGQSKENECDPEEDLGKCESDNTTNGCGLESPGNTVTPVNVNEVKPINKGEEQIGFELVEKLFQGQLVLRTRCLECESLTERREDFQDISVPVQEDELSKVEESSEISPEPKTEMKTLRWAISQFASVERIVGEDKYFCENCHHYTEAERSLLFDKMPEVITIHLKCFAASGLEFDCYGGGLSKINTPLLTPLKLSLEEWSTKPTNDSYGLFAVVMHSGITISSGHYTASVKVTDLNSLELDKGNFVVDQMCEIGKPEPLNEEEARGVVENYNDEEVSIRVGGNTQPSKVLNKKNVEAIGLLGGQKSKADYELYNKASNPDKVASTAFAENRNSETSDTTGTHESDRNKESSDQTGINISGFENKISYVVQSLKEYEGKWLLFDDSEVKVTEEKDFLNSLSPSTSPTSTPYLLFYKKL

In the case of `O=C1CCC(c2ccc(-n3ccnc3)cc2)=NN1`, the call in [1], in test [2], in test [3], in test [4], in [5] and in test [6] was inactive. Moreover, the molecule was called inactive in test [7] and in test [8].

As to `CNCCC=C1c2ccccc2CCc2ccccc21`, the molecule was called inactive in [1], in test [2], in test [3], in test [4], in test [5] and in test [6]. The call in test [7] was inactive. Moreover, the Potency result in test [9] was “inactive”.

As for `CCCCCCCCCCCCCCCC[N+](C)(C)CC`, the Potency in test [9] is 17.8 µM (active).

In the case of `CC(C)C[C@H]1C(=O)N2CCC[C@H]2[C@]2(O)O[C@](NC(=O)[C@@H]3C=C4c5cccc6[nH]c(Br)c(c56)C[C@H]4N(C)C3)(C(C)C)C(=O)N12`, the call in test [2], in test [6] and in test [7] was inactive.

Take `CC(C)COC(=O)OCN1C(=O)CN(CCN2CC(=O)N(COC(=O)OCC(C)C)C(=O)C2)CC1=O`: the result in [1], in [2], in [3], in test [5], in [6] and in [7] was inactive. The call in [8] was inactive. Moreover, in test [9], the Potency result was “inactive”.

With `CCOC(=O)c1cccc(N)c1`, in [9], the Potency result is “inactive”.

For `CCCn1c(=O)[nH]c(=O)c2[nH]cnc21`, the call in test [1], in [2], in [3], in [4], in test [5] and in [6] was inactive. For the same molecule, the molecule was called inactive in test [7] and in [8]. In test [9], the Potency entry is “inactive”.

As to `COc1cc(-c2ccc(=O)[nH]n2)ccc1OC(F)F`, the molecule was called inactive in [3] and in [4]. The Potency entry in test [9] was “inactive”.

Regarding `CNCCC(Oc1ccccc1C)c1ccccc1` (centres undefined), the molecule was classed as inactive in test [1], in test [2], in test [3], in test [4], in test [5] and in test [6]. The result in [7] and in test [8] was inactive. Also, the Potency entry in [9] was “inactive”.

On to `COc1cc(NS(C)(=O)=O)ccc1Nc1c2ccccc2nc2ccccc12`, for which the result in test [2], in test [3], in test [4], in test [5], in [6] and in test [7] was inactive.

For `COc1ccc(/C=C/C(=O)c2ccc(OC)cc2OC)cc1`, the Potency entry in [9] was “inactive”.

With `CC(=O)O[C@H]1C[C@@H]2CC[C@@H]3[C@H](CC[C@@]4(C)[C@H]3C[C@H]([N+]3(C)CCCCC3)[C@@H]4OC(C)=O)[C@@]2(C)C[C@@H]1[N+]1(C)CCCCC1`, the molecule was classed as inactive in [1], in [2], in [5], in test [6], in [7] and in [8].

As for `C[C@]12CC[C@@H]3c4ccc(O)cc4CC[C@H]3[C@@H]1CC[C@@H]2O`, the molecule was classed as inactive in test [1], in [2], in [3], in test [4], in test [5] and in test [6]. Further, in test [7], the call was inactive. Further, the Potency entry in test [9] was “inactive”.

For `CCC(NC(C)C)C(O)c1ccc(O)c(O)c1` (centres undefined), the call in [1], in test [2], in [3], in test [4], in test [5] and in test [6] was inactive. For the same molecule, the outcome in test [8] was inactive. Moreover, the Potency result in test [9] is “inactive”.

As for `N[C@@H](Cc1cnc[nH]1)C(=O)O`, the call in test [1], in test [2], in test [3], in [4], in test [5] and in test [6] was inactive. Moreover, the result in test [7] and in [8] was inactive. The Potency entry in test [9] is “inactive”.

Take `Cc1cc(N)c2cc(NC(=O)Nc3ccc4nc(C)cc(N)c4c3)ccc2n1`: in test [9], the Potency was 10 µM (active).

As to `C[N+]1(CCCCC[N+]2(C)CCCC2)CCCC1`, the call in [1], in test [2], in [3], in [4], in test [5] and in [6] was inactive. Also, the molecule was called inactive in [7] and in [8]. Besides, the Potency result in test [9] was “inactive”.

On to `CC(CCc1ccccc1)NCC(O)c1ccc(O)c(C(N)=O)c1` (centres undefined), for which the outcome in test [1], in test [2], in test [3], in test [4], in test [5] and in test [6] was inactive. In addition, in test [7], the call was inactive. For the same molecule, the Potency entry in test [9] was “inactive”.

Consider `Nc1cc(Cl)c(NC2=NCCN2)c(Cl)c1`, for which the molecule was classed as inactive in test [1], in test [2], in test [3], in [4], in [5] and in test [6]. In addition, the call in test [7] and in test [8] was inactive. Besides, in test [9], the Potency result was “inactive”.

In the case of `N[C@H](CO)C(=O)O`, the outcome in test [1], in test [2], in test [3], in test [4], in test [5] and in test [6] was inactive. Also, the outcome in [7] and in [8] was inactive. The Potency entry in [9] was “inactive”.

On to `CCCC1O[C@@H]2C[C@H]3[C@@H]4CCC5=CC(=O)C=C[C@]5(C)[C@H]4[C@@H](O)C[C@]3(C)[C@]2(C(=O)CO)O1` (some centres undefined), for which the molecule was classed as inactive in [1], in test [2], in test [5], in test [6], in [7] and in [8]. In test [9], the Potency result is “inactive”.

As to `CN=C(NC#N)Nc1ccc(C2=NNC(=O)CC2C)cc1` (centres undefined), the molecule was classed as inactive in test [3] and in test [4]. The Potency entry in [9] was “inactive”.

Consider `C1CCc2nnnn2CC1`, for which the molecule was called inactive in [1], in test [2], in test [3], in test [4], in test [5] and in test [6]. For the same molecule, the molecule was classed as inactive in [7] and in test [8]. Besides, the Potency result in [9] was “inactive”.

As for `CC[C@H](C)C(=O)O[C@H]1CCC=C2C=C[C@H](C)[C@H](CC[C@@H]3C[C@@H](O)CC(=O)O3)[C@H]21`, the molecule was classed as inactive in test [10], in test [2], in [5], in test [6], in test [7] and in [8]. The viability change in [10] is -16.9%.

As for `CCC(=O)c1c(O)cc(O)cc1O`, in test [9], the Potency result is “inactive”.

On to `C[C@@H]1CN(CCCn2c3ccccc3c3ccccc32)C[C@H](C)N1`, for which, in test [9], the Potency result was “inactive”.

Regarding `COc1cc2c(cc1O)CC[C@@H]1[C@@H]2CC[C@]2(C)[C@@H](O)CC[C@@H]12`, the call in test [1], in test [2], in test [5], in test [6] and in test [7] was inactive. Also, the Potency entry in test [9] is “inactive”.

Consider `COC(=O)[C@H]1[C@H]2C[C@H]3c4[nH]c5ccccc5c4CCN3C[C@H]2CC[C@@H]1O`, for which the molecule was classed as inactive in test [1], in test [2], in [3], in [4], in test [5] and in test [6]. For the same molecule, the call in test [7] and in test [8] was inactive. For the same molecule, in test [9], the Potency entry was “inactive”.

Regarding `CC[N+](CC)(CCNC(=O)C(=O)NCC[N+](CC)(CC)Cc1ccccc1Cl)Cc1ccccc1Cl`, the Potency result in [9] is “inactive”.

Regarding `CC1(C)CCC(NC(=O)[C@@H](N)CCC(=O)O)CC1`, the molecule was classed as inactive in [1], in test [2], in test [3], in test [4], in [5] and in [6]. Further, the result in test [7] and in test [8] was inactive.

As to `CCCCOc1cc(C(=O)NCCN(CC)CC)c2ccccc2n1`, the Potency entry in test [9] was “inactive”.

On to `CCn1cc(C(=O)O)c(=O)c2cnc(N3CCCC3)nc21`, for which, in [9], the Potency entry is “inactive”.

For `Oc1ccc(O)cc1`, the call in [1], in test [2], in [3], in [4], in test [6] and in [7] was inactive.

Consider `O=C1c2ccccc2C(=O)C1c1ccccc1`, for which, in [9], the Potency result is “inactive”.

Consider `CN1C2CCC1CC(OC(=O)c1c[nH]c3ccccc13)C2` (centres undefined), for which the outcome in test [1], in test [2], in test [3], in [4], in test [5] and in test [6] was inactive. Also, the call in test [7] was inactive. For the same molecule, the Potency result in test [9] is “inactive”.

Take `Oc1cc(O)c2c(c1)O[C@H](c1ccc(O)c(O)c1)[C@H](O)C2`: the Potency result in [9] was “inactive”.

As to `CC(C)NC[C@@H](O)COc1cccc2ccccc12`, the molecule was classed as inactive in [4]. For the same molecule, the Potency entry in test [9] is “inactive”.

Regarding `O=C(O)c1cc2cc(Cc3cccnc3)ccc2o1`, the outcome in test [1], in test [2], in [3], in test [4], in [5] and in [6] was inactive. Moreover, the molecule was classed as inactive in [7] and in test [8]. The Potency result in test [9] was “inactive”.

Take `C[C@@H]1C(=O)NC2=Nc3cccc(Cl)c3CN21`: the result in test [1], in test [2], in test [3], in test [4], in test [5] and in [6] was inactive. In addition, the outcome in test [7] and in test [8] was inactive. For the same molecule, the Potency result in test [9] was “inactive”.
